Reference: PubChem BioAssay AID1508601 (ICCB-Longwood Screening Facility, Harvard Medical School, 2020)
In all, about 5,700 compounds went through this assay and about 85 (1%) were called active. Cut-off read from the data, not from the text of the source: active = p53-positive nuclei above about 36% (passing the limit was not always enough); inactive = the rest. The full list was thinned out, with actives kept by preference.

Experiments:
[1] = nuclear p53 accumulation, HPV+ cells – imaging, p53-positive nuclei imaging, 24 h, 48 h (AID 1508601); conditions: 24/48 h
[2] = target: Cellular tumor antigen p53 (Homo sapiens) (UniProt P04637); experiment: as above; conditions: 24/48 h, stronger effect = higher value
[3] = measured here: cell number at 24 h, Library stock concentration: 3.33 mM
[4] = measured here: cell number at 48 h, Library stock concentration: 3.33 mM
[5] = Library stock concentration: 3.33 mM
[6] = measured here: p53 positive nuclei at 24 h, Library stock concentration: 3.33 mM

Cellular tumor antigen p53 (Homo sapiens), sequence (P04637 whole entry, looked up): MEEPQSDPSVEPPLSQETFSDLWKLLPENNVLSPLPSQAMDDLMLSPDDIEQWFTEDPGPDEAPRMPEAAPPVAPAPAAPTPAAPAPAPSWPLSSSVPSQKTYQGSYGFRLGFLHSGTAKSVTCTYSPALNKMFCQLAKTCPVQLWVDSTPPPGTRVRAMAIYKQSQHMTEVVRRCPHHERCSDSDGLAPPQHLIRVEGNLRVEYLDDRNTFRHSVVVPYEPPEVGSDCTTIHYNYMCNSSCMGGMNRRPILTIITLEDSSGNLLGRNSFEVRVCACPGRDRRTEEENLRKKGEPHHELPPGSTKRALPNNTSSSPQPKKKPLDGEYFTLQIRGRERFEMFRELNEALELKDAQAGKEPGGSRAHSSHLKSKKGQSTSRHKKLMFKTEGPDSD

Compound: CN(NC(=O)CC(=O)NN(C)C(=S)c1ccccc1)C(=S)c1ccccc1
- nuclei count, normalised ([1]; measured here: cell number at 24 h, Library stock concentration: 500 nM): 98.9%
- nuclei count, normalised ([1]; measured here: cell number at 24 h, Library stock concentration: 1.5 uM): 108%
- nuclei count, normalised ([1]; measured here: cell number at 24 h, Library stock concentration: 4.6 uM): 110%
- nuclei count, normalised ([1]; measured here: cell number at 24 h, Library stock concentration: 13.7 uM): 111%
- nuclei count, normalised ([1]; measured here: cell number at 24 h, Library stock concentration: 41 uM): 94.3%
- nuclei count, normalised ([1]; measured here: cell number at 24 h, Library stock concentration: 123 uM): 64.8%
- nuclei count, normalised ([1]; measured here: cell number at 24 h, Library stock concentration: 370 uM): 60.9%
- nuclei count, normalised ([1]; measured here: cell number at 24 h, Library stock concentration: 1.111 mM): 60.4%
- nuclei count, normalised [1, 3]: 51.3%
- nuclei count, normalised ([1]; measured here: cell number at 24 h, Library stock concentration: 3.333 mM): 54.8%
- nuclei count, normalised ([1]; measured here: cell number at 24 h, Library stock concentration: 10 mM): 54.4%
- nuclei count, normalised ([1]; measured here: cell number at 48 h, Library stock concentration: 500 nM): 104%
- nuclei count, normalised ([1]; measured here: cell number at 48 h, Library stock concentration: 1.5 uM): 107%
- nuclei count, normalised ([1]; measured here: cell number at 48 h, Library stock concentration: 4.6 uM): 108%
- nuclei count, normalised ([1]; measured here: cell number at 48 h, Library stock concentration: 13.7 uM): 110%
- nuclei count, normalised ([1]; measured here: cell number at 48 h, Library stock concentration: 41 uM): 100%
- nuclei count, normalised ([1]; measured here: cell number at 48 h, Library stock concentration: 123 uM): 63.4%
- nuclei count, normalised ([1]; measured here: cell number at 48 h, Library stock concentration: 370 uM): 55%
- nuclei count, normalised ([1]; measured here: cell number at 48 h, Library stock concentration: 1.111 mM): 52.6%
- nuclei count, normalised [1, 4]: 44.1%
- nuclei count, normalised ([1]; measured here: cell number at 48 h, Library stock concentration: 3.333 mM): 48.4%
- nuclei count, normalised ([1]; measured here: cell number at 48 h, Library stock concentration: 10 mM): 43.1%
- p53-positive nuclei, normalised ([2]; Library stock concentration: 500 nM): 0.0337% (inactive)
- p53-positive nuclei, normalised ([2]; Library stock concentration: 1.5 uM): -0.251% (inactive)
- p53-positive nuclei, normalised ([2]; Library stock concentration: 4.6 uM): 0.0195% (inactive)
- p53-positive nuclei, normalised ([2]; Library stock concentration: 13.7 uM): 0.51% (inactive)
- p53-positive nuclei, normalised ([2]; Library stock concentration: 41 uM): 5.45% (inactive)
- p53-positive nuclei, normalised ([2]; Library stock concentration: 123 uM): 37% (active)
- p53-positive nuclei, normalised ([2]; Library stock concentration: 370 uM): 48.3% (active)
- p53-positive nuclei, normalised ([2]; Library stock concentration: 1.111 mM): 55.8% (active)
- p53-positive nuclei, normalised [2, 5]: 56.4% (active)
- p53-positive nuclei, normalised ([2]; Library stock concentration: 3.333 mM): 64.9% (active)
- p53-positive nuclei, normalised ([2]; Library stock concentration: 10 mM): 64.3% (active)
- p53-positive nuclei, normalised ([2]; measured here: p53 positive nuclei at 24 h, Library stock concentration: 500 nM): -0.0555%
- p53-positive nuclei, normalised ([2]; measured here: p53 positive nuclei at 24 h, Library stock concentration: 1.5 uM): -0.0139%
- p53-positive nuclei, normalised ([2]; measured here: p53 positive nuclei at 24 h, Library stock concentration: 4.6 uM): -0.119%
- p53-positive nuclei, normalised ([2]; measured here: p53 positive nuclei at 24 h, Library stock concentration: 13.7 uM): 1.05%
- p53-positive nuclei, normalised ([2]; measured here: p53 positive nuclei at 24 h, Library stock concentration: 41 uM): 14.4%
- p53-positive nuclei, normalised ([2]; measured here: p53 positive nuclei at 24 h, Library stock concentration: 123 uM): 69.4%
- p53-positive nuclei, normalised ([2]; measured here: p53 positive nuclei at 24 h, Library stock concentration: 370 uM): 85.7%
- p53-positive nuclei, normalised ([2]; measured here: p53 positive nuclei at 24 h, Library stock concentration: 1.111 mM): 93.5%
- p53-positive nuclei, normalised [2, 6]: 80.8%
- p53-positive nuclei, normalised ([2]; measured here: p53 positive nuclei at 24 h, Library stock concentration: 3.333 mM): 103%
- p53-positive nuclei, normalised ([2]; measured here: p53 positive nuclei at 24 h, Library stock concentration: 10 mM): 104%

Compound: O=C(O)c1ccccc1
- nuclei count, normalised [1, 3]: 99.7%
- nuclei count, normalised [1, 4]: 99.1%
- p53-positive nuclei, normalised [2, 5]: -0.166% (inactive)
- p53-positive nuclei, normalised [2, 6]: -0.28%

Compound: O=C(O)CCNC(=O)c1ccccc1
- nuclei count, normalised [1, 3]: 113%
- nuclei count, normalised ([1]; measured here: cell number at 24 h, concentration not given here): 110%
- nuclei count, normalised [1, 4]: 105%
- nuclei count, normalised ([1]; measured here: cell number at 48 h, concentration not given here): 110%
- p53-positive nuclei, normalised [2, 5]: 0.0364% (inactive)
- p53-positive nuclei, normalised ([2]; concentration not given here): 0.0211% (inactive)
- p53-positive nuclei, normalised [2, 6]: -0.327%
- p53-positive nuclei, normalised ([2]; measured here: p53 positive nuclei at 24 h, concentration not given here): -0.211%
